Assay results taken from PubChem BioAssay (NCI).
About 83,000 compounds went through this panel and 20% of them were active in at least one assay; those are over-represented in the sample as a whole.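 Treatment: one concentration, 48 hours, 96-well format. Scoring: percent growth, with anything below 10 considered active.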 Unmarked numbers belong to inactive results. Active and inactive are the calls of the source.

Assays:
Assay in all cases: NCI-60 one-dose screen, 48 h (100 = growth as untreated, 0 = no growth, -100 = all killed)
Conditions in all cases: 10 µM unless noted
[1] = system: NCI-H23 lung
[2] = system: NCI-H226 lung
[3] = system: NCI-H322M lung
[4] = system: HOP-62 NSCLC
[5] = system: NCI-H460 lung
[6] = system: HOP-92 NSCLC
[7] = system: NCI-H522 lung
[8] = system: A549/ATCC NSCLC
[9] = system: 786-0 renal
[10] = system: COLO 205 colon

Structure (SMILES) | growth [1] | growth [2] | growth [3] | growth [4] | growth [5] | growth [6] | growth [7] | growth [8] | growth [9] | growth [10]
CN(CCNCc1ccccn1)CCNCc1ccccn1 | 18.2% | -63.6% (active) | 9.06% (active) | 4.07% (active) | -7.2% (active) | -7.3% (active) | 18.9% | 0.123% (active) | -3.78% (active) | -5.61% (active)
COc1cc(/C=C\c2cc(/C=C\c3ccc(O)c(OC)c3)n(C(=O)CNc3ccccc3OC)n2)ccc1O | 69.7% | 86% | 90.5% | 86.4% | 81.6% | 81.8% | 21.9% | 83.7% | 97.4% | 107%
COc1cc2c(/C=C3/C(=O)Nc4ccc(O)cc43)c(Cl)n(Cc3cc(OC)c(OC)c(OC)c3)c2cc1C | 41.9% | 65.5% | 48.8% | 40.1% | 4.32% (active) | -5.18% (active) | 0.662% (active) | 16.3% | 15.8% | 4.15% (active)
COc1ccccc1NC(=O)COc1ccc(/C=C2/Oc3cc4occc4c(OC)c3C2=O)cc1OC | 97.1% | 101% | 115% | 101% | 114% | 99.1% | 86.9% | 96.6% | 96.1% | 114%
CN1C(=O)C2(NN=C(c3cccc4ccccc34)S2)c2ccccc21 (stereo not given) | 50.4% | 46.1% | 44.4% | 13.9% | 14.6% | -1.68% (active) | 41.1% | 9.72% (active) | 33.5% | 23.5%
C=C1C(=O)O[C@H]2[C@H]1CC/C(COC(=O)c1ccc(Br)cc1)=C\CC[C@@]1(C)O[C@@H]21 | 32.6% | -55.8% (active) | 60.5% | 25.8% | 25.7% | -73% (active) | -78.1% (active) | 16.2% | -61% (active) | -67.2% (active)
CCCC(C)(C)COC(=O)c1cccc(N)c1 | 103% | 87.8% | 80.9% | 92.5% | 108% | 85% | 60.6% | 89.7% | 93.6% | 110%
CC1=C[S+](c2ccccc2)c2cccc3cc4ccccc4c1c23 (stereo not given) | 5.3% (active) | -21.7% (active) | 21.5% | -42.6% (active) | -32.6% (active) | -59.6% (active) | -95.7% (active) | -8.79% (active) | -80% (active) | -89.5% (active)
Cc1ncc(CO)c(C(=O)O)c1O | 98.6% | 102% | 80.9% | 104% | 105% | 106% | 79.8% | 110% | 97.5% | 112%
c1nc(SC2=NCCN2)c2[nH]cnc2n1 | 46.2% | 46.9% | 36.3% | 23.2% | 66.5% | 36.2% | 25% | 82.9% | 22.7% | 56.8%
Nc1nc(-c2cc3c(cc2Cl)NC(=O)/C3=C/c2ccc(Cl)cc2)cs1 | 49.1% | 72.3% | 59.7% | 63% | 53.1% | 17.8% | 17.3% | 64.5% | 43.7% | 61.7%
CN(C)c1ncc(C#Cc2c(F)cccc2F)c2ccccc12 | 89.9% | 89.4% | 88.5% | 88.1% | 84% | 40.4% | 70.7% | 86.5% | 105% | 98.7%
COc1ccc2c(c1)C(=O)/C(=C/c1ccc(OCC(=O)c3ccc(Cl)cc3)cc1)O2 | 97.1% | 80.7% | 102% | 121% | 106% | 50.6% | -64.2% (active) | 99.2% | 115% | 123%
CCOC(=O)C1CN(Cc2ccccc2)C(=O)C1=O (stereo not given) | 105% | 93.3% | 94.9% | 98.8% | 106% | 84.3% | 98.6% | 112% | 105% | 93.6%
CCN(CC)CCN1C(=O)c2c(c3c4ccccc4[nH]c3c3[nH]c4ccccc4c23)C1=O | 85.6% | 86.6% | 66.6% | 64.7% | 69% | 86.4% | 69.4% | 82.2% | 83.6% | 75.8%
COC(=O)/C=C/C(=O)c1cc(C)cc(C)c1O | 97.5% | 102% | 101% | 96.6% | 111% | 113% | 92.9% | 98.6% | 100% | 108%
O=C(Nc1ccc(-n2cc(-c3ccncc3)c(-c3ccc(O)c(Cl)c3)n2)cc1)c1ccc(Cl)c(Cl)c1 | 43.7% | 74.6% | 71.5% | 27.5% | 22.3% | 14.9% | 26.3% | 33.1% | -41.6% (active) | 64.9%
CCc1c(C)c2cc3nc(NCc4ccccc4)oc3c(C)c2oc1=O | 69.7% | 88.1% | 70.2% | 73.7% | 60.3% | 78.1% | 45.5% | 78.6% | 44.4% | 114%
FC(F)(F)c1cccc([Si](F)(c2cccc(C(F)(F)F)c2)c2cccc(C(F)(F)F)c2)c1 | 43.4% | 70.3% | 91% | 90.2% | 73.9% | 16.1% | 53.2% | 78.1% | 50.5% | 102%
O=C(Nc1cccc(-n2ccc3c(NC(=O)c4ccccc4)nccc32)c1)c1cccc(C(F)(F)F)c1 | 20.8% | 35.6% | 34.2% | 36.4% | 3.05% (active) | 40.3% | -45.2% (active) | 7.84% (active) | -14.6% (active) | -44.5% (active)
C=C1C(=O)O[C@H]2[C@H]1CC/C(COC(=O)c1ccc(Cl)nc1)=C\CC[C@@]1(C)O[C@@H]21 | 47.5% | -9.06% (active) | 68.4% | 57.1% | 56.1% | -40.1% (active) | -83.7% (active) | 39.7% | 9.88% (active) | -73.3% (active)
O=C1OC(N(Cc2ccc(Cl)cc2)c2ccccc2)c2ccccc21 (stereo not given) | 99.7% | 92.9% | 89.6% | 88.9% | 111% | 100% | 65.8% | 90.5% | 91% | 104%
Cc1cccc[n+]1CCC[n+]1ccccc1C | 99.8% | 98.4% | 109% | 84.9% | 106% | 86% | 88.1% | 95.7% | 84.2% | 91.1%
CCCCOc1c(N)cc(Cl)cc1C(=O)OCCN(CC)CC | 104% | 94.1% | 86% | 91.8% | 108% | 89.6% | 53.1% | 86.5% | 92.8% | 115%
COc1ccc(/C(Cl)=N/N=C(\Cl)c2cc(OC)c(OC)c(OC)c2)cc1OC(C)=O | 99.2% | 95.3% | 95.1% | 87.5% | 97.4% | 77.3% | 50.2% | 86.5% | 102% | 98.9%
COc1ccc(-c2ccc(NC(=O)Nc3ccc(Cl)c(C(F)(F)F)c3)c(C)n2)cc1 | 30.9% | 65.2% | 71.4% | 62.1% | 30.9% | 27% | 24.8% | 38.7% | 56.1% | 80.1%
Nc1nc(Nc2ccc(OCc3cccc(F)c3)cc2)c2c(n1)[nH]c1ccc(O)cc12 | 6.71% (active) | -56.2% (active) | 3.43% (active) | -17% (active) | -49.2% (active) | -31.3% (active) | -76.2% (active) | -27.1% (active) | -96.6% (active) | -77.5% (active)
